Screening results (PubChem BioAssay)
An excerpt weighted towards active compounds, which were near 22% of everything screened.
Cycloheximide cs: counter-screen for Shiga toxin inhibitors: cycloheximide protein synthesis inhibition; cell reporter, cycloheximide protein synthesis inhibition counterscreen; max response, %; hit rate 12% among 300,000; AID 2314; in the data active = max response mostly above about 13%, no sharp cut-off; inactive = mostly below about 14%; note: read at 38.3 µM for the half of the compounds with a filed dose; 0% is about no effect
Pf growth 96h: P. falciparum growth inhibition at 96 hour, primary screen for plastid delayed-death inhibitors; hit rate 6.9% among 320,000; Potency, µM (highest dose often 28.7 µM), without a hit: top-dose activity change, negative = inhibition, actives largely listed as inhibitors; P. falciparum luciferase reporter growth, 96 h; AID 504834; note: potency is the fitted concentration of half-maximal effect; % is set by controls: 0 for no effect and ±100 for the full control effect
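Readout is luminescence from an integrated firefly luciferase in P. falciparum. Red cells, 2% hematocrit and 0.05% parasitemia final, were cultured with compound through two parasite generations (96 hours) at 37 C, 5% CO2.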
LmPK inhibitor: inhibitors of Leishmania mexicana pyruvate kinase; Q27686; purified LmPK, Kinase-Glo ATP luminescence, 1 h; Potency, µM (doses to about 57.5 µM), without a hit: top-dose activity change, negative = inhibition, actives largely listed as inhibitors; hit rate 0.37% among 290,000; AID 1721; note: potency is the fitted concentration of half-maximal effect; % is set by controls: 0 for no effect and ±100 for the full control effect
Target sequence (Q27686 whole entry, looked up): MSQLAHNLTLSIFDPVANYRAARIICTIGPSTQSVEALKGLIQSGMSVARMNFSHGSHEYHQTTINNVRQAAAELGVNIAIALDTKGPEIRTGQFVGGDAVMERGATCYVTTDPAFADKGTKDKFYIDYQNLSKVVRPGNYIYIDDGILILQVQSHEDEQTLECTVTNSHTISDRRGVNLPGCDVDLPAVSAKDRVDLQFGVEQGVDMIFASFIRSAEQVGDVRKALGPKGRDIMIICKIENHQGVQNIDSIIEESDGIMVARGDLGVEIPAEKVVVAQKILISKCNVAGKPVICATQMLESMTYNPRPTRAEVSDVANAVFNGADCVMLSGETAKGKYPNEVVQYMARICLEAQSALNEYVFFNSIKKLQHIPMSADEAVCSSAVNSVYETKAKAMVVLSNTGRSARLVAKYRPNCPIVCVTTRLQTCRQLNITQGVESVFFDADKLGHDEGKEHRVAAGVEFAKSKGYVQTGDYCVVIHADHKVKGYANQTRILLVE
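In 50 mM imidazole pH 7.2 with 7 mM MgCl2, LmPK (0.1 nM) turned over PEP (0.5 mM) and ADP (0.1 mM) for 1 h at room temperature. Luciferase read-out of ATP.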
Shiga toxin inh: blocks Shiga toxin action in Vero cells; Vero cells, Shiga toxin protein synthesis inhibition reporter; AID 2315; hit rate 9.2% among 290,000; inhibition, % at 38.7 µM; in the data active = inhibition mostly above about 28%, no sharp cut-off; inactive = mostly below about 43%; note: 0% is about no effect
Pf growth 48h: inhibits P. falciparum growth in the first generation, 48 h. P. falciparum luciferase growth in erythrocytes, 48 h. Potency, µM (series often up to 28.7 µM), without a hit: at the highest dose activity change, negative = inhibition, usual class: inhibitors. hit rate 5.9% among 310,000. AID 504832; note: potency is the fitted concentration of half-maximal effect; % is set by controls: 0 for no effect and ±100 for the full control effect
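Here the parasites carry a stable luciferase gene and grow inside erythrocytes in Albumax-based RPMI medium with compound for one erythrocytic cycle. Activity is scored as loss of luminescent signal.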
* marks the source's active call; other numbers are inactive results; u = inconclusive; x = not tested or not shown; [ ] = remark or other dose. Unless noted, calls come from the whole dose curve; as a rule, active = well fitted inhibition curve with a large enough effect; inconclusive = small, poorly fitted or top-dose-only effect, or another doubt; inactive = no such curve, though single readings can be large or run the other way.

SMILES	Cycloheximide cs	Pf growth 96h	LmPK inhibitor	Shiga toxin inh	Pf growth 48h
COc1ccc(C(=O)NCCc2nnc3ccc(SCC(=O)Nc4cc(C)on4)nn23)cc1	-8	-39%	-6%[11.5 µM]	33	u
CCN(CC)S(=O)(=O)c1ccc(NC(=O)C2c3ccccc3Oc3ccccc32)cc1	0	u	4%	-12	u
CCN(CC(=O)Nc1ccc2c(c1)OCCO2)C(=O)C1CC(=O)N(c2ccc(OC)cc2OC)C1 (configuration not stated)	x	4%	x	x	9%
CC(C)(C)NC(=O)CSc1nnc(NC(=O)c2ccccc2Cl)s1	12	-4%	1%	30	18%
CC(=Nc1ccccc1N)c1c(C)cc(=O)n(O)c1O	31*	x	x	57*	x
O=C(CNC(=O)c1ccc(Cl)cc1)c1ccc(Cl)cc1	16*	31%	8%	52*	x
CC(=O)Oc1ccc(N2C(=O)C3C4C=CC(C5CC45)C3C2=O)cc1[N+](=O)[O-] (configuration not stated)	-2	20%	0%	-10	-5%
CC(=O)c1cccc(NC(=O)c2cc(C(C)C)on2)c1	40*	-15%	5%	84*	x
CN(C)C(=O)COC(=O)/C=C/c1cn(-c2ccccc2)nc1-c1cccs1	5	3%	2%	13	2%
O=C(O)CN(CC(=O)O)c1ccccc1OCCOc1ccccc1N(CC(=O)O)CC(=O)O	10	x	x	4	x
Cc1cccc(C)c1OCc1cc(C(=O)N2CCC(c3ccncc3)CC2)no1	37*	-19%	-6%	58*	-1%
CCCOc1ccccc1C(=O)N(Cc1cccc(Br)c1)C1CCS(=O)(=O)C1 (configuration not stated)	-4	u	15%	-4	u
COc1ccc(/C=C2/SC(=S)N(CC(=O)O)C2=O)cc1OCc1ccc(Cl)cc1	33*	-10%	-3%	42*	u
C/C(=N/NC(=O)OC(C)(C)C)c1ccco1	29*	53%	u	66*	92%
CCN1C(=O)C(=O)N(CC(=O)N2CCC(C)Sc3ccccc32)C1=O (configuration not stated)	x	-10%	x	x	0%
COc1ccc(OC)c(NC(=O)NNC(=O)COc2ccc(F)cc2F)c1	-2	57%	1%	-7	35%
O=C(c1cc2ccccc2oc1=O)N(Cc1ccc(F)cc1)C1CCS(=O)(=O)C1 (configuration not stated)	64*	26%	-21%	130*	8%
O=C(O)C1CCCCC1C(=O)Nc1ccc2c(c1)OCCO2 (configuration not stated)	34*	32%	3%	102*	41%
CC(C)c1ccc(C(C(=O)NC2CCCC2)N(C(=O)c2csnn2)C2CC2)cc1 (configuration not stated)	-5	u	-1%	-8	u
CCOc1cc(S(=O)(=O)NCc2ccccc2)ccc1Br	1	33%	1%	-4	18%
CC1(C)COC(c2cccc(C3=NC(C)(C)CO3)n2)=N1	6	19%	3%	14	12%
CCCC/C(C)=C/[C@@H](NP(=O)(c1ccccc1)c1ccccc1)c1ccccc1	5	15µM*	2%	0	u
Cc1ccc(Nc2nc3c(c(=O)[nH]c(=O)n3C)n2Cc2ccc(F)cc2)cc1	13*	-109%	1%	26*	u
CC1CCCCC1NC(=O)COC(=O)c1ccc2ncsc2c1 (configuration not stated)	x	51%	x	x	-3%
CCCN(C(=O)c1ccco1)c1nnc(-c2ccccc2C)s1	94*	-8%	-2%	132*	0%
SMILES	Cycloheximide cs	Pf growth 96h	LmPK inhibitor	Shiga toxin inh	Pf growth 48h
CCC(=O)Nc1nc2ccccc2n1Cc1ccccc1	2	u	-1%	-5	u
COc1ccc(-c2cnc(SCC(=O)Nc3nc(C(C)(C)C)cs3)n2Cc2ccco2)cc1	9	u	1%	12	13µM*
CC(C)c1nc(SCC(=O)Nc2nccs2)c2ccccc2n1	-5	u	6%	-9	-7%
Cc1nc2c(-c3ccc(Cl)cc3)cnn2c2c1CCC2	35*	129%	4%	68*	394%
COc1ccc(C(=O)NC(C(=O)OCC(=O)Nc2sccc2C(N)=O)C(C)C)cc1 (configuration not stated)	x	-15%	x	x	12µM*
COc1ccc(COCC(O)CN2CCC(CN3C(=O)c4cccc5cccc(c45)C3=O)CC2)cc1OC (configuration not stated)	-6	12µM*	2%	-8	u
Cc1ccc(C)c(S(=O)(=O)N2CCN(CC(=O)N3CCc4ccccc4C3)CC2)c1	13	-52%	7%	-8	x
C/C=C1\C(=O)CC2C3CCC4=CC(=O)CC[C@]4(C)C3CC[C@]12C (some centres not stated)	-5	x	x	-6	x
FC(F)(F)c1cnc(C(c2ccccc2)c2ncn[nH]2)c(Cl)c1 (configuration not stated)	-2	35%	-1%	-8	-4%
OC(CCN1CCCCC1)c1ccc(-c2ccccc2)cc1 (configuration not stated)	52*	4.7µM*	0%	72*	x
O=C(Nc1nc2ccccc2n1CCN1CCCCC1)c1ccco1	2	u	4%	19	3%
CCC(C)[C@H](NC(=O)[C@@H]1Cc2ccccc2CN1)C(=O)Nc1ccc2c(c1)OCO2 (some centres not stated)	30*	u	-4%	38*	u
CC12CCC=CC1C(c1ccc3ccccc3c1)N(Cc1ccccc1)C2=O (configuration not stated)	1	x	x	-5	x
O=C(Nc1ccccc1)Nc1cc(OCC(F)(F)F)cc(OCC(F)(F)F)c1	-4	3.3µM*	-1%	-7	2.6µM*
CN(C(=S)NC1=CCS(=O)(=O)C1)C1CCCCC1	10	x	1%	-16	28%
CNC(=O)C(=O)NCC1OCCN1S(=O)(=O)c1ccc2c(c1)OCCO2 (configuration not stated)	-1	-2%	0%	9	-14%
COc1ccc(NC(C)C(=O)N/N=C/c2ccccc2OCc2ccc(Br)cc2)cc1 (configuration not stated)	35*	67%	3%	145*	9.3µM*
C(#CC1CCCC1)c1ccc2c(c1)COc1c3ccccc3nn1-2	14*	72%	-4%	91*	132%
O=Cc1cccn1-c1c(C(=O)O)cnn1-c1ccccc1	7	10µM*	3%[11.5 µM]	-17	16%
COc1ccc(OC)c(NC(=O)CCN2C(=O)c3ccccc3C2=O)c1	-1	u	1%	-9	70%
CC1CCN(C(c2ccccc2)c2nnnn2C(C)(C)C)CC1 (configuration not stated)	-2	31%	0%	-7	u
CCC1=Nc2cc(C(=O)NCCN3CCCC3)ccc2Sc2ccccc21	-3	2.3µM*	1%	-3	u
Cc1ccc(C)c(OCC(=O)Nc2cccc(S(=O)(=O)NC3=NCCCCC3)c2)c1	3	u	-4%	11	u
CC1CCN(CCCNC(=O)c2n[nH]c(=O)c3ccccc23)CC1	-4	12µM*	1%	-19	21%
